From PubChem BioAssay (NCATS)
Inconclusive results are not listed. Active and inactive are the calls of the source. Calls come from the whole dose curve; as a rule, active = well fitted curve in the direction sought with a large enough effect; inconclusive = small, poorly fitted or top-dose-only effect, or another doubt; inactive = no such curve, though single readings can be large; an effect the other way counts as inactive or inconclusive.

Key:
[1] = target: Glutathione peroxidase 1 (Homo sapiens) (UniProt P07203); assay: Primary qHTS Assay for Inhibitors of Recombinant Selenoprotein Glutathione Peroxidase 1 (GPX1) (AID 1845191); note: nearly all actives have a fitted effect of over 65% in size; for activity, negative = inhibition: % is set by controls: 0 for no effect and ±100 for the full control effect
Glutathione peroxidase 1 (Homo sapiens), sequence (P07203 whole entry, looked up): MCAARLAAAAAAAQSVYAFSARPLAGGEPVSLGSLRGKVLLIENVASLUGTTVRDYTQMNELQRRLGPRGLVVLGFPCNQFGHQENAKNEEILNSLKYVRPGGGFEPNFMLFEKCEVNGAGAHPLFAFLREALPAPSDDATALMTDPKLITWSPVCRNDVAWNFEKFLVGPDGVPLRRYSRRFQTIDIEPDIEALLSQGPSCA
Summary of the method: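 GPX1 10 nM, GR 100 nM, GSH 1 mM, NADPH 0.5 mM, CHP 0.5 mM (final). 30-min cpd preincubation, RT. Ex340/Em450 read t=0, t=15 min.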

[2] = target: Phospholipid hydroperoxide glutathione peroxidase GPX4 (Homo sapiens) (UniProt P36969); assay: Primary qHTS Assay for Inhibitors of Recombinant Selenoprotein Glutathione Peroxidase 4 (GPX4) (AID 1845192); note: nearly all actives have a fitted effect of over 65% in size; for activity change, negative = inhibition: series mostly up to about 50 µM; % is set by controls: 0 for no effect and ±100 for the full control effect
Phospholipid hydroperoxide glutathione peroxidase GPX4 (Homo sapiens), sequence (P36969 whole entry, looked up): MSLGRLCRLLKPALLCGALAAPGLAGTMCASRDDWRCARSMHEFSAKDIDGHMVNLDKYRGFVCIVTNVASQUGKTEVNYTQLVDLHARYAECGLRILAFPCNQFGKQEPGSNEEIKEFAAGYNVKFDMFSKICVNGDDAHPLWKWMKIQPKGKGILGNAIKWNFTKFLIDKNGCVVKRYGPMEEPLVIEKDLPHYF
Summary of the method: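 qHTS, GR-coupled: GPX4 200 nM + cpd 30 min RT → GSH 1 mM, NADPH 0.5 mM, GR 100 nM → CHP 0.5 mM start; fluor 340/450 at t0 and t15 min; no-enzyme wells as control.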

[3] = target: Luciferin 4-monooxygenase (Photinus pyralis) (UniProt P08659); assay: Primary firefly luciferase (FLuc) qHTS assay for identification of artifact compounds. (AID 1845220); note: nearly all actives have a fitted effect of over 60% in size;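 for activity change, negative = inhibition: series mostly up to about 54 µM; plate controls were DMSO vehicle for no effect and no enzyme for full effect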
Summary of the method: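 In this counter-screen for luciferase artifacts, test compounds met substrate (10 uM each luciferin and ATP) before 10 nM enzyme started the reaction. Light output was measured 5 min later.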

[4] = test system: Nanoluciferase (engineered Oplophorus gracilirostris luciferase); assay: Primary Nanoluciferase (NLuc) qHTS assay for identification of artifact compounds. (AID 1845222);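 note: NLuc secreted into diluted conditioned medium of S16 cells; series mostly up to about 54 µM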
Summary of the method: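 Using secreted nanoluciferase in S16 culture medium (0.22 um filtered, 1:55 dilution), compounds were preincubated 15 min at RT. Signal was generated with Nano-Glo reagent (1:100) over 5 min.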

[5] = Primary redox qHTS assay for identification of artifact compounds. (AID 1845223);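 note: 0% = DMSO and 100% = reference compound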
Summary of the method: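 Redox-cycling detection via DTT (250 uM final) oxidation coupled to Amplex Red (25 uM)/HRP (250 mU/mL) in HBSS. 15 min preincubation plus 30 min after DTT, room temperature. Ex/Em 525/598 nm; 4-parameter Hill fit against DMSO and 10 uM DA3003.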

C/C=C1/[C@H](O[C@@H]2O[C@H](CO)[C@@H](O)[C@H](O)[C@H]2O)OC=C(C(=O)OC)[C@H]1CC(=O)OCCc1ccc(OC(=O)C[C@@H]2C(C(=O)OC)=CO[C@@H](O[C@@H]3O[C@H](CO)[C@@H](O)[C@H](O)[C@H]3O)/C2=C/C)cc1
inactive: Potency [1] | Potency [2] | activity change, negative = inhibition [3] 2.52% [at 11.6 µM] | activity, negative = inhibition [4] 2.4% [at 11.6 µM]

COc1cc(C)c(C(=O)NC2C(C)OC(OC3CCC(C)C4C3C=C(C)C3/C(C)=C\CC/C(C)=C/C5(C)C=C(C(=O)O)C(C)CC56OC(=O)/C(=C(\O)C34C)C6=O)C(O)C2(C)O)c(O)c1 (stereo unspecified)
inactive: Potency [1] | Potency [2] | outcome [3] inactive [at 11.6 µM] | activity, negative = inhibition [4] 4.93% [at 11.6 µM]

C=C1Cc2c(Cl)cc3[nH]c4c5c3c2[C@@]2(O)[C@@H]1C[C@@H]2C(C)(C)O[C@H]5C1CC[C@@]2(O)[C@@]35O[C@@H]3[C@H]3OC(C)(C)[C@H]3O[C@H]5CC[C@]2(C)[C@@]41C (stereo partly specified)
inactive: Potency [1] | Potency [2] | Potency [3] | Potency [4]

COc1cccc(CN(C(=O)CC(C)(C)C)C2CC(C(=O)N3CCNCC3)N(Cc3ccc4c(c3)OCO4)C2)c1 (stereo unspecified)
inactive: Potency [1] | Potency [2] | Potency [3] | Potency [4]

C=CC(C)(O)CC/C=C(\C)C1CC=C(C)C(=O)O1 (stereo unspecified)
inactive: Potency [1] | Potency [2] | Potency [3] | Potency [4]

O=C(CCc1ccccc1)c1c(O)c([C@@H]2O[C@H](CO)[C@@H](O)[C@H](O)[C@H]2O)c(O)c([C@@H]2O[C@H](CO)[C@@H](O)[C@H](O)[C@H]2O)c1O
inactive: Potency [1] | Potency [2] | Potency [3] | Potency [4] | Potency [5]

C/C=C(\C)C(=O)OC[C@H]1O[C@@H](O[C@H]2[C@@H](O[C@H]3O[C@H](COC(=O)/C(C)=C/C)[C@@H](O)[C@H](O)[C@H]3O[C@@H]3O[C@H](CO)[C@@H](O)[C@H](OC(=O)/C(C)=C/C)[C@H]3O)O[C@H](COC(=O)/C(C)=C/C)[C@@H](O)[C@@H]2O)[C@H](O)[C@@H](O)[C@@H]1O
inactive: Potency [1] | Potency [2] | activity change, negative = inhibition [3] 2.77% [at 11.6 µM] | activity, negative = inhibition [4] -1.03% [at 11.6 µM]

C/C=C(\C)C(=O)OCC1OC(OCC2OC(OC3(CO)OC(CO)C(O)C3O)C(O)C(O)C2O)C(O)C(O)C1O (stereo unspecified)
inactive: Potency [1] | Potency [2] | Potency [3] | Potency [4]

C[C@H]1[C@H](C)CC[C@]2(C(=O)OC3OC(CO)C(O)C(O)C3O)CC[C@]3(C(=O)O)C(=CCC4[C@@]5(C)CC[C@H](O[C@@H]6O[C@@H](C)[C@H](OC7OC(CO)C(O)C(O)C7O)[C@@H](O)[C@H]6O)C(C)(C)C5CC[C@]43C)[C@H]12 (stereo partly specified)
inactive: Potency [1] | Potency [2] | activity change, negative = inhibition [3] -5.72% [at 11.6 µM] | activity, negative = inhibition [4] 1.44% [at 11.6 µM]

COc1cc(/C=C/C(=O)O[C@H]2C[C@@H]3C(C(=O)O)=CO[C@@H](O[C@@H]4O[C@H](CO)[C@@H](O)[C@H](O)[C@H]4O)[C@@H]3[C@H]2C)ccc1O
inactive: Potency [1] | Potency [2] | Potency [3] | Potency [4] | Potency [5]

COc1c2c(c(C)c3c1C(=O)OC3)OC1(C)CC(O)C34OC(OC)(CC(O)C3(C)C1C2)OC4(C)C (stereo unspecified)
inactive: Potency [1] | Potency [2] | Potency [3] | Potency [4]

CC1(CO)CCCC2(C)C3COC(=O)C3=CC(O)C12 (stereo unspecified)
inactive: Potency [1] | Potency [2] | Potency [3] | Potency [4]

Cc1ccc(C)c(NC(=O)CNS(=O)(=O)c2ccc3[nH]c(=O)oc3c2)c1
inactive: Potency [1] | Potency [2] | Potency [3] | Potency [4] | Potency [5]

CC(C)C1CCC(CO)=CC1/C=C(\CO)C(=O)OCC1(O)CCC(C(C)C)C2C=C(C(=O)O)COC(=O)C21 (stereo unspecified)
inactive: Potency [1] | Potency [2] | Potency [3] | Potency [4]

CC1OC(OC2C(OC3C(O[C@H]4CC[C@@]5(C)C(CC[C@]6(C)C5C(=O)CC5=C7CC(C)(C)CC(O)[C@]7(C)CC[C@]56C)C4(C)C)OC(C(=O)O)C(O)C3O)OCC(O)C2O)C(O)C(O)C1O (stereo partly specified)
inactive: Potency [1] | Potency [2] | activity change, negative = inhibition [3] 0.49% [at 11.6 µM] | activity, negative = inhibition [4] -10.9% [at 11.6 µM]

CC1=CC2=C(C)C(=O)C(C)(O)C(O)C2CO1 (stereo unspecified)
inactive: Potency [1] | Potency [2] | Potency [3] | Potency [4]

Nc1nc(COC(=O)c2ccc([N+](=O)[O-])cc2)nc(Nc2ccccc2)n1
inactive: Potency [1] | Potency [2] | Potency [3] | Potency [4]

CN1CCN(C2=Nc3ccccc3Nc3ccc(O)cc32)CC1
inactive: Potency [1] | Potency [2] | Potency [3] | Potency [4] | Potency [5]

NC1(c2ccc(NC(=O)c3ccnc(-c4cc(C(=O)O)ccn4)c3)cc2)CC1
inactive: Potency [1] | Potency [2] | Potency [3] | Potency [4] | Potency [5]

COC(=O)[C@]1(C)CCC[C@@]2(C)C(=O)CC[C@H]3C(=O)C=C(CC[C@@H]21)C3O (stereo partly specified)
inactive: Potency [1] | Potency [2] | Potency [3] | Potency [4] | Potency [5]

CC1=C(CO)C2(C)CCCC(C)(C)C2C(O)C1O (stereo unspecified)
inactive: Potency [1] | Potency [2] | Potency [3] | Potency [4] | Potency [5]

COc1ccc(C(=O)CC(=O)O)c2c1C=CC(C)(C)O2
inactive: Potency [1] | Potency [2] | Potency [3] | Potency [4] | Potency [5]

CC1=C2C(=O)C=C(CO[C@@H]3O[C@H](CO)[C@@H](O)[C@H](O)[C@H]3O)[C@@H]2[C@H]2OC(=O)[C@H](C)[C@@H]2CC1
inactive: Potency [1] | Potency [2] | Potency [3] | Potency [4] | Potency [5]

O=C(c1ccc(Cl)c([N+](=O)[O-])c1)N1CCN(c2ccccc2F)CC1
inactive: Potency [1] | Potency [2] | Potency [3] | Potency [4] | Potency [5]

COCC1OC(OC(C)(C)C2CCC3(C)C=C(C4CCC5C4(C)CC(O)C4OC(C(C)(C)O)CCC45C)CCC3O2)C(NC(C)=O)C(O)C1O (stereo unspecified)
inactive: Potency [1] | Potency [2] | Potency [3] | Potency [4] | Potency [5]

CC/C=C/C(O)C(O)C1=C(C)C(=O)C2(O1)C(=O)NC(OC)(C(=O)c1ccccc1)C2O (stereo unspecified)
inactive: Potency [1] | Potency [2] | Potency [3] | Potency [4] | Potency [5]

COc1cc(Nc2nc3ccccc3nc2NS(=O)(=O)c2cccc(NC(=O)c3ccc(C)c(OC)c3)c2)cc(OC)c1
inactive: Potency [1] | Potency [2] | Potency [3] | Potency [4] | Potency [5]

CC1=CC[C@@]2(C)CC[C@@](O)(C(C)C)[C@@H]2[C@@H](O)C1
inactive: Potency [1] | Potency [2] | Potency [3] | Potency [4] | Potency [5]

C/C=C(\C)C(=O)OC1C2(O)CC3=C4CC(=O)OC(c5ccoc5)C4(C)CCC3C(C)(C2=O)C(C(OC(C)=O)C(=O)OC)C1(C)C (stereo unspecified)
inactive: Potency [1] | Potency [2] | Potency [3] | Potency [4] | Potency [5]

C[C@H]1CC[C@H]2[C@@H](C=C[C@@](C)(O)[C@]2(C)C(=O)CCO)C1
inactive: Potency [1] | Potency [2] | Potency [3] | Potency [4] | Potency [5]

OC[C@H]1O[C@@H](OCc2ccccc2)[C@H](O[C@@H]2OC[C@@H](O)[C@H](O)[C@H]2O)[C@@H](O)[C@@H]1O
inactive: Potency [1] | Potency [2] | Potency [3] | Potency [4] | Potency [5]

C[C@@H]1C(=O)O[C@H]2[C@H]1CC[C@@]1(C)C(=O)C=C[C@@](C)(O)[C@H]21
inactive: Potency [1] | Potency [2] | Potency [3] | Potency [4] | Potency [5]

COc1cc(C(=O)OC[C@@]2(O)CO[C@@H](O[C@H]3[C@H](Oc4ccc(O)cc4)O[C@H](CO)[C@@H](O)[C@@H]3O)[C@@H]2O)cc(OC)c1O
inactive: Potency [1] | Potency [2] | Potency [3] | Potency [4] | Potency [5]

C[C@]12CCC[C@](C)(C(=O)O)C1[C@@H](O)[C@@H](O)C13CC(CCC12)C(CO)(O[C@@H]1O[C@H](CO)[C@@H](O)[C@H](O)[C@H]1O)C3 (stereo partly specified)
inactive: Potency [1] | Potency [2] | Potency [3] | Potency [4] | Potency [5]

C[C@@]12CC3(S(=O)(=O)O)OC(O1)[C@]1(COC(=O)c4ccccc4)[C@H]3C[C@]21O[C@@H]1O[C@H](CO)[C@@H](O)[C@H](O)[C@H]1O
inactive: Potency [1] | Potency [2] | Potency [3] | Potency [4] | Potency [5]

N[C@@H](CC(=O)Nc1ccc(Oc2cc(F)c(F)cc2Br)cc1)C(=O)O
inactive: Potency [1] | Potency [2] | Potency [3] | Potency [4] | Potency [5]

CCC(C)/C=C(C)/C=C/C1=CC2=C(Cl)C(=O)C(C)(O)C(=O)C2(O)C(OC)O1 (stereo unspecified)
inactive: Potency [1] | Potency [2] | Potency [3] | Potency [4] | Potency [5]

COc1cc2c(c(O)c1OC/C=C(\C)CC/C=C(/C)CCC=C(C)C)CN(C(CCC(=O)O)C(=O)O)C2=O (stereo unspecified)
inactive: Potency [1] | Potency [2] | Potency [3] | Potency [4] | Potency [5]
